# Screening data (PubChem BioAssay)
# A selection: hits, their analogues and other compounds. The true share with any hit is near 2.1%.
# GALR2 blocker – GALR2 antagonists in receptor-expressing cells, primary screen | 140,000 tested, 0.39% active | antagonist mode | inhibition, % at 4 µM | Galanin receptor type 2 (Homo sapiens), O43603; in the data active means inhibition above about 27%;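 further: cells stimulated with galanin 1-16 at roughly its EC80; 0% = agonist challenge control and 100% = basal control without agonist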
# S1P2 blocker – human S1P2 receptor antagonists, primary screen, cell-based. cell-based S1P2 antagonist assay, inhibition at 5 uM. inhibition, % at 5 µM. 97,000 tested, 0.21% active; in the data active means inhibition above about 45%;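 further: CRE beta-lactamase reporter cells expressing human S1P2 stimulated with S1P; 0% = agonist at EC80 alone and 100% = agonist plus reference antagonist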
# Target sequence (O95136 whole entry, looked up): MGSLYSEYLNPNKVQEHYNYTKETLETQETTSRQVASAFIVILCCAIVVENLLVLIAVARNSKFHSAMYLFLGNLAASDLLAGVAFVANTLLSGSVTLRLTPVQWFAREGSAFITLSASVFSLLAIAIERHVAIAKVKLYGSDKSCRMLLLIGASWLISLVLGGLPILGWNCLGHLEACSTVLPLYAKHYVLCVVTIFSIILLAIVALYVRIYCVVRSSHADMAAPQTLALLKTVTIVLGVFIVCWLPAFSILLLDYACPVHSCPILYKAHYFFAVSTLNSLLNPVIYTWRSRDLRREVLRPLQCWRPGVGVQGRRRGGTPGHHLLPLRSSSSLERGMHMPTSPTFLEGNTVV
# hDAT+cocaine – changed hDAT dopamine uptake under cocaine IC80, either direction, primary screen, cocaine antagonist project, cell-based, LLC-PK1 hDAT, [14C]-dopamine uptake, MLSMR; Sodium-dependent dopamine transporter (Homo sapiens), Q01959; LLC-PK1 hDAT cells, [14C]-dopamine uptake with cocaine IC80; actives deviate in either direction; B-score at 10 µM; 110,000 tested, 1.3% active;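 active means Z score or B-score, a plate-position-corrected score, falls beyond the plate's 99.7% confidence bounds, in either direction; inactive means both scores lie inside the 99.7% bounds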;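 further: scored against the spread of the other compound wells on the same plate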
# GALR2 agonist – GALR2 receptor agonists, primary screen, cell-based. GALR2-expressing cells, agonist activation read-out. activation, % (test concentration not listed). Galanin receptor type 2 (Homo sapiens), O43603. 140,000 tested, 0.48% active; in the data active means activation above about 5%, passing the limit was not always enough;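 further: 0% = vehicle buffer wells and 100% = reference agonist at full effect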
# S1P2 ag – S1P2 receptor agonists, primary screen, cell-based. Sphingosine 1-phosphate receptor 2 (Homo sapiens), O95136. activation, % at 4.5 µM. S1P2-expressing cell line, agonist reporter read-out. 97,000 tested, 0.46% active. AID 729, 2007; in the data active means activation above about 16%;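 further: 0% = vehicle low control and 100% = maximal reference agonist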
# The depositor's hits bear a star; nt = not tested or not shown.
SMILES,GALR2 blocker,S1P2 blocker,hDAT+cocaine,GALR2 agonist,S1P2 ag
CC1(C)CC(=O)C(C=Nc2ccc3cn[nH]c3c2)=C(O)C1,31*,-6,0.81,0,-1
CCOc1cc2c(C#N)c(N3CCNCC3)nc(N)c2c(N)n1,3,-57,-0.02,-3,20*
COc1ccc(N(CC(=O)N/N=C/c2ccc(-c3ccc([N+](=O)[O-])cc3)o2)S(=O)(=O)c2ccc(C)cc2)cc1Cl,7,50*,-0.8,-1,-11
COc1ccc(C2=Nn3c(nnc3-c3ccco3)SC2)cc1OC,-12,-40,0.4,-1,40*
CCN(CC)C(=O)C1CCCN(c2ncnc3c2cnn3-c2cccc(C)c2)C1 (configuration not stated),4,nt,3.3*,0,nt
Cc1sc2ncnc(Oc3ccc(-n4ccnc4)cc3)c2c1C,18,nt,2.5*,-2,nt
c1ccc(-c2noc(CSc3nnnn3-c3ccccc3)n2)cc1,-5,11,-0.55,-2,-2
CC1=C(C(=O)OCc2ccccc2)C(c2ccccc2OS(=O)(=O)c2ccc([N+](=O)[O-])cc2)NC(=O)N1CCCC(=O)O (configuration not stated),nt,nt,2.8*,nt,nt
CCOc1ccc(CN(C)CC(=O)Nc2ccc(N3CCOCC3)cc2)cc1OC,4,nt,nt,0,nt
Cc1nc2ccc(C(=O)OCc3ccccc3Br)cc2nc1C,-9,6,-0.044,-1,-3
COCCNC(=O)c1ccc2c(=O)n(CCOC)c(=O)[nH]c2c1,-3,25,-9*,-2,-5
CCOc1ccc(S(=O)(=O)Nc2ccc(F)cc2)c(C)c1C,7,-7,-1.8,-1,-4
CC(=O)n1cc([C@H]2C=C(C(=O)N3CCN(Cc4ccccc4)CC3)O[C@@H](OCc3ccc(CO)cc3)C2)c2ccccc21,nt,nt,-0.094,nt,nt
CCOC(=O)c1ccc2[nH]c(C)c(CCC(C)=O)c(=O)c2c1,-9,13,-0.41,-2,0
CN(C)c1ccc(/C=N/NC(=O)CN(c2ccccc2Cl)S(C)(=O)=O)cc1Br,2,-44,-0.081,0,17*
Cc1ccc(C)c(NC(=O)CN(C)C(=O)COc2ncnc3sccc23)c1,-1,nt,nt,-2,nt
CCOc1cc(CNc2ccc(CNc3ncn[nH]3)cc2)ccc1OCc1ccccc1,-4,nt,nt,-1,nt
CCCCC(CC)Cn1c(N)c(C#N)c2nc3ccccc3nc21 (configuration not stated),-15,-61,-0.13,35*,50*
CC1CCC(NC(=O)c2ccc3c(c2)S(=O)(=O)c2ccccc2C3=O)CC1 (configuration not stated),nt,nt,0.79,nt,nt
COc1cc(-c2[nH]nc3c2C(c2ccco2)C(C#N)=C(N)O3)cc(OC)c1OC (configuration not stated),14,nt,nt,-1,nt
Cc1ccc(CNC(=O)C(Cc2ccccc2)NS(=O)(=O)c2ccc(Br)s2)cc1 (configuration not stated),-6,nt,nt,-1,nt
CCOC(=O)c1cccc(NC(=O)CSc2nnc(C)n2Cc2ccccc2)c1,8,-1,3.3*,-1,-10
Cc1ccc(/C=N/n2nnnc2N)cc1[N+](=O)[O-],-4,2,-8.9*,0,-4
Cc1nn(-c2cccc(Cl)c2)c(Cl)c1/C=N/NC(=O)c1cccs1,-3,nt,nt,5.0*,nt
COc1cc([N+](=O)[O-])cc(CN2CCCCC2)c1O,2,1,-1.2*,0,-9
SMILES,GALR2 blocker,S1P2 blocker,hDAT+cocaine,GALR2 agonist,S1P2 ag
Cc1cc(C(=O)COC(=O)c2ccccc2O)c(C)n1Cc1cccs1,-1,-11,1.2,-3,0
Cc1ccccc1-n1cnc2cc(NCc3cccs3)ccc21,1,-17,-1.2,-2,-3
CC(C)OC(=O)CCc1nc2ccccc2[nH]c1=O,-11,-7,2.1*,-3,-3
CCN(CC)c1ccc2c(Cl)c(Br)c(=O)oc2c1,76*,103*,0.54,0,-18
Cc1csc(NC(=O)CSc2nnc(-c3ccccn3)n2-c2ccc(C)c(C)c2)n1,-3,-22,2.7*,-1,3
Cn1c(C(=O)N2CCCC2)cc2c(=O)n(C)c3ccccc3c21,-15,-25,0.83,-1,21*
CCCc1nn(-c2cc(Cl)ccc2OC)c2c1C(=O)CCC2,-5,-23,-0.11,1,59*
COc1ccc(OC)c(C2C(C(=O)c3cc4ccccc4o3)=C(O)C(=O)N2c2cc(C)on2)c1 (configuration not stated),-3,-20,3.8*,-1,-3
COc1ccc(C(=O)N[C@H](C(=O)OCc2cc(=O)oc3cc(C)ccc23)C(C)C)cc1,-6,nt,nt,-1,nt
COc1ccccc1-c1nnc(SCC(=O)NCc2c(C)c(Cl)cc(C(C)C)c2O)o1,-8,17,nt,-1,-1
CCC(=O)c1cc2c(C)cc(=O)oc2c(C)c1O,3,-17,-0.34,0,119*
CCOC(=O)c1oc2ccccc2c1NC(=O)c1ccc2c(c1)OCO2,-1,-15,-0.14,1,-4
CCn1ncc(Br)c1C(=O)Nc1ccc(F)c([N+](=O)[O-])c1,7,nt,nt,-2,nt
COc1ccc(OC)c(C2=Nn3c(nnc3-c3cc(OC)c(OC)c(OC)c3)SC2)c1,13,-25,1.2,1,40*
CC(=O)c1c(C(C)=O)c(C)n(-c2ccc(N)c(C)c2)c1C,-11,-8,-1.3,-1,-3
CCOC(=O)c1c(NC(=O)CSc2nnc(C)s2)sc2c1CCC(CC)C2 (configuration not stated),-3,-26,2.2*,-1,1
Cc1cc(Cl)ccc1OCC(=O)NCCCCc1ccccc1,-5,nt,nt,-2,nt
Cn1c(=O)[nH]c(=O)c2[nH]c(CN3CCN(Cc4ccccc4)CC3)nc21,nt,nt,-0.76,nt,nt
Cc1ccc2nc(N3CCN(C=O)CC3)nc(-c3ccccc3)c2c1,0,1,2.8*,4,1
O=C(NC1(C(F)(F)F)NC(=O)N(C2CCCCC2)C1=O)c1cccs1 (configuration not stated),4,4,-3.3*,-1,-4
N#CC1=C(N)OC2=C(CCc3ccccc32)C1c1ccccc1 (configuration not stated),-1,nt,nt,5.0*,nt
CCCNc1nc(C)c(C(C)=O)cc1C#N,-6,-11,0.2,0,-3
O=C(CSc1nc2c(c(=O)n1-c1ccc(Cl)cc1)SCC2)Nc1ccc2c(c1)OCCO2,-4,nt,-0.029,0,nt
COc1ccc2[nH]c(=O)c(-c3nnn(-c4ccc(Cl)c(Cl)c4)n3)cc2c1,nt,nt,-0.14,nt,nt
Brc1ccc2[nH]c3c(N4CCc5ccccc5C4)ncnc3c2c1,14,33,1.1,-2,3
